This is one part of a sample in which hits are shown more often than they occur.
Methyltransferases: Primary Screen for Target Class Profiling of Small Molecule Inhibitors of Methyltransferases | purified enzyme, MTase-Glo SAH luminescence; active compounds read low | calls only at 40 µM | hit rate 3.9% among 25,000 | AID 1745853, 2022; call rule not given here
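Each enzyme was assayed with SAM and its substrate. SAH formation detected by MTase-Glo luminescence; single-point 40 uM screen[…].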
MTase-Glo ctr: inhibits MTase-Glo coupling enzymes without methyltransferase; shares compounds with Methyltransferases; AID 1745851; Potency, µM (series often up to 57.3 µM), inactives show top-dose activity change, negative = inhibition, hits mostly inhibitors; MTase-Glo coupled enzymes, SAH conversion luminescence, no MTase; hit rate 6% among 180; active = well fitted inhibition curve with a large enough effect; also: potency is read from the fitted curve at half-maximal effect
The depositor's hits bear a star; i = inactive; + = active, no number; [ ] = another dose, or the depositor's remark. % is scaled to controls: 0 for no effect and ±100 for the full control effect.

SMILES	Methyltransferases	others
O=C(N1CCCCCC1)C1(CCO)CCN(c2ncccn2)C1 (configuration not stated)	i
CC(C)CN1CC(COc2ccc3ccccc3c2)Oc2ccnc(-c3ccc(OCC(=O)O)cc3)c2C1=O (configuration not stated)	i
O=C(CCC1CCCN(S(=O)(=O)c2ccc(F)cc2)C1)NCc1ccco1 (configuration not stated)	i
CC1(O)CC(O)C2C(C(=O)O)=COC(OC3OC(CO)C(O)C(O)C3OC(=O)/C=C/c3ccc(O)cc3)C21 (configuration not stated)	i
COc1cc2c(cc1CN1CCCC(O)(CN(C)C)C1)OCCCO2 (configuration not stated)	i
CN(C)C(=O)C1=NOC2CN(C(=O)C3CC3)CC12 (configuration not stated)	i
Cn1c2c(c3ccccc31)C(C(=O)NCc1ccccc1)N(CCC1=CCCCC1)C(=O)CS2 (configuration not stated)	i
C[C@@H]1C[C@H](C)CN(CCC(=O)Nc2ccc(Br)cc2)C1	i
COc1cccc(CN2CCCC3(CNc4ccccc4[S+](=O)([O-])N3)C2)c1 (configuration not stated)	+	MTase-Glo ctr=-5%
O=C(c1ccc(Br)o1)N1CCC(c2n[nH]c(=O)n2Cc2ccc(F)cc2)CC1	i
Cn1ccc2c(C(=O)NCCc3cnc[nH]3)nc(-c3ccc(N4CCOCC4)cc3)cc21	+	MTase-Glo ctr=2%[85.7 µM]
COc1cccc(Nc2ccnc(-c3nnc(C)n3C3CCCCC3)c2)c1	+	MTase-Glo ctr=-4%[85.7 µM]
CC1(C)CCC[C@]2(C)C1CC=C(CO)[C@H]2CC/C(=C/CO)CO (some centres not stated)	i
CCOCCCNC(=O)N1Cc2c(sc3c2CCCC3)-n2cccc2C1c1ccc(OC)cc1 (configuration not stated)	i
CC1(C(=O)NC2CCCCCC2)Cn2c(cc3occc32)C(=O)N1Cc1ccccc1Cl (configuration not stated)	i
CCOc1ccc(CCN2C(=O)Cn3cccc3C2C(=O)NC2CCC(C)CC2)cc1 (configuration not stated)	i

Screens as filed in PubChem BioAssay.
